Structures are written as SMILES. Compounds without any hit were thinned out: in the full panel of roughly 79,000, 15% have a hit. Values without a mark were called inactive. The source made the active and inactive calls. Cut-off read from the data, not from the text of the source: active = growth inhibition above about 70%; inactive = the rest.

One assay in a line: NCI Yeast Anticancer Drug Screen. Data for the cln2 rad14 strain (AID 165).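 Note: 0% = growth equal to vehicle treated cultures.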 The note with it: S. cerevisiae cln2 rad14 strain, at 5.0 µM (retest, dose inferred, filed as 0.5), stronger effect = higher value. Summed up: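 Readout is yeast growth inhibition versus vehicle-treated controls, using a strain with cln2 and rad14 alterations exposed to compound.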
Consider `CCOC(=O)/C(=C/c1cccc(Cl)c1)N(CC)CC`, for which the growth inhibition is 43%.
Consider `CC(C)OC(=O)NNc1cccc(Cl)c1`, for which the growth inhibition is 51%.
With `CCC(=O)C1=C(O)c2cc(OC)ccc2CC1C(=O)OC` (stereo not given), the growth inhibition was -5%.
Regarding `O=S(=O)(NC1CCCC(c2ccccc2)C1)c1ccccc1` (stereo not given), the growth inhibition was -13%.
Still for that read-out and setting: next, `COc1ccc2nc3cccc([N+](=O)[O-])c3c(NCCCCCC(=O)O)c2c1`: 99% (active); `CCO/C=C1\SC(=S)N(c2ccc(OCC)cc2)C1=O`: 26%.
Still for that read-out and setting: the same measure for `COc1cc(OC)c(CSCC(NC(=O)OCC2c3ccccc3-c3ccccc32)C(=O)O)c(OC)c1` (stereo not given): 52%; for `COC(=O)c1ccccc1N=NNc1cccc(SC)c1`: 42%.
On to `CC1=NN(C(=O)c2ccccc2O)C(=O)/C1=C/c1ccco1`, for which the growth inhibition was 28%.
In the case of `COc1ccccc1NC(=O)c1ccc(Cl)cc1`, the growth inhibition is 23%.
For the molecule `CC(C)=CCC/C(C)=C/CN1C(=O)C=CC1=O`, the growth inhibition was -29%.
For `O=C1CSC(c2ccccc2)N1c1ccc(-c2ccc(-n3c(-c4ccccc4)nc4ccccc4c3=O)cc2)cc1` (stereo not given), the growth inhibition was 40%.
With `N#CC1OB(O)c2ccccc21` (stereo not given), the growth inhibition is -57%.
Still for that read-out and setting: the same measure for `O=C(NCCNCCNC(=O)c1cc(-c2ccccc2)nc2ccccc12)c1cc(-c2ccccc2)nc2ccccc12`: -4%; for `Brc1ccc(B2Nc3ccccc3N2)cc1`: 12%; for `CCOP(=O)(OCC)/C(C#N)=C/c1cccc(Oc2ccccc2)c1`: -4%.

Staying with this assay, now noted: S. cerevisiae cln2 rad14 strain, at 50.0 µM (retest, dose inferred, filed as 5.0), stronger effect = higher value.
As to `CN(C)CC(CN(C)C)C(=O)/C=C/c1ccc(Cl)cc1Cl`, the growth inhibition was 98% (active).
On to `Cc1ccccc1NC(=O)c1c(C)oc2c1C(=O)c1ccccc1C2=O`, for which the growth inhibition is 51%.
`CC(C)OC(=O)NNc1c(Cl)cc(Cl)cc1Cl`: the growth inhibition is 21%.
On the same count and under the same terms, next, `COc1ccc2nc3cccc([N+](=O)[O-])c3c(NCCNCCO)c2c1`: 98% (active); `CCC(OC(C)=O)C1CC(C(C)C)CCC1C` (stereo not given): 73% (active); `O=S(=O)(c1cccc(C(F)(F)F)c1)N1c2ccccc2-n2cccc2C1c1cccnc1` (stereo not given): 96% (active).
As for `c1ccc(-c2cc(C3CO3)c3ccccc3n2)cc1` (stereo not given), the growth inhibition is 28%.
Turning to `COc1ccc(/C=C2\SC(=S)N(/C=C3\C(=O)N(c4ccccc4)N=C3C)C2=O)cc1OC`, the growth inhibition was 61%.
On to `CC1=CC(=C(c2ccc(N)c(C)c2)c2ccc(N)c(C)c2)C=CC1=N`, for which the growth inhibition was 75% (active).
Consider `CC1C(c2ccccc2)SC(=N)N1C` (stereo not given), for which the growth inhibition is 56%.
Regarding `CC(/C=C/c1ccc([N+](=O)[O-])o1)=N/N1CC(CN2CCOCC2)OC1=O` (stereo not given), the growth inhibition was 90% (active).
For `O=C1c2cccc3cccc(c23)C(=O)N1CCNCCN1C(=O)c2cccc3cccc(c23)C1=O`, the growth inhibition was 6%.
For the molecule `Cc1ccc([N+](=O)[O-])c2c(NCCC[N+](C)(C)[O-])c3ccccc3nc12`, the growth inhibition is 91% (active).
On to `COC(=O)C(Cc1c[nH]c2ccccc12)N1CN(C)c2ccccc2C1=O` (stereo not given), for which the growth inhibition is 54%.
For `O=C(/N=N/C(=O)Oc1ccccc1)Oc1ccccc1`, the growth inhibition is 59%.
Regarding `CC1(C)CC(=O)C(/C=N/c2nc(-c3ccc(Br)cc3)cs2)=C(O)C1`, the growth inhibition was 97% (active).
In the case of `CCOC(=O)/C(=C/c1cccc(Cl)c1)N(CC)CC`, the growth inhibition was 94% (active).
For the molecule `CC(C)OC(=O)NNc1cccc(Cl)c1`, the growth inhibition was 99% (active).
On the same count and under the same terms, the same measure for `CCC(=O)C1=C(O)c2cc(OC)ccc2CC1C(=O)OC` (stereo not given): 20%; for `O=S(=O)(NC1CCCC(c2ccccc2)C1)c1ccccc1` (stereo not given): 16%.
The same measure, in the same setting: next, `COc1ccc2nc3cccc([N+](=O)[O-])c3c(NCCCCCC(=O)O)c2c1`: 99% (active); `CCO/C=C1\SC(=S)N(c2ccc(OCC)cc2)C1=O`: 60%.
Turning to `COc1cc(OC)c(CSCC(NC(=O)OCC2c3ccccc3-c3ccccc32)C(=O)O)c(OC)c1` (stereo not given), the growth inhibition was 99% (active).
`COC(=O)c1ccccc1N=NNc1cccc(SC)c1`: the growth inhibition is 87% (active).
In the case of `CC1=NN(C(=O)c2ccccc2O)C(=O)/C1=C/c1ccco1`, the growth inhibition is 90% (active).
On to `COc1ccccc1NC(=O)c1ccc(Cl)cc1`, for which the growth inhibition was 75% (active).
`CC(C)=CCC/C(C)=C/CN1C(=O)C=CC1=O`: the growth inhibition is 99% (active).
Same read-out and setting: next, `O=C1CSC(c2ccccc2)N1c1ccc(-c2ccc(-n3c(-c4ccccc4)nc4ccccc4c3=O)cc2)cc1` (stereo not given): -1%.
For `N#CC1OB(O)c2ccccc21` (stereo not given), the growth inhibition was -42%.
Consider `O=C(NCCNCCNC(=O)c1cc(-c2ccccc2)nc2ccccc12)c1cc(-c2ccccc2)nc2ccccc12`, for which the growth inhibition is 45%.
The same measure, in the same setting: next, `Brc1ccc(B2Nc3ccccc3N2)cc1`: 40%.
For `CCOP(=O)(OCC)/C(C#N)=C/c1cccc(Oc2ccccc2)c1`, the growth inhibition was 97% (active).

The same assay, now with this note: S. cerevisiae cln2 rad14 strain, at 50.0 µM, stronger effect = higher value.
As for `CN(C)CC(CN(C)C)C(=O)/C=C/c1ccc(Cl)cc1Cl`, the growth inhibition was 43.8%.
`Cc1ccccc1NC(=O)c1c(C)oc2c1C(=O)c1ccccc1C2=O`: the growth inhibition is 53.1%.
`CC(C)OC(=O)NNc1c(Cl)cc(Cl)cc1Cl`: the growth inhibition was 12.3%.
On to `COc1ccc2nc3cccc([N+](=O)[O-])c3c(NCCNCCO)c2c1`, for which the growth inhibition is 86.8% (active).
In the case of `CCC(OC(C)=O)C1CC(C(C)C)CCC1C` (stereo not given), the growth inhibition is 72.2% (active).
`O=S(=O)(c1cccc(C(F)(F)F)c1)N1c2ccccc2-n2cccc2C1c1cccnc1` (stereo not given): the growth inhibition is 93.9% (active).
As for `c1ccc(-c2cc(C3CO3)c3ccccc3n2)cc1` (stereo not given), the growth inhibition is 66.5%.
On the same count and under the same terms, the same measure for `COc1ccc(/C=C2\SC(=S)N(/C=C3\C(=O)N(c4ccccc4)N=C3C)C2=O)cc1OC`: 50.8%; for `CC1=CC(=C(c2ccc(N)c(C)c2)c2ccc(N)c(C)c2)C=CC1=N`: 74.5% (active); for `CC1C(c2ccccc2)SC(=N)N1C` (stereo not given): 23.4%.
Same read-out and setting: the same measure for `CC(/C=C/c1ccc([N+](=O)[O-])o1)=N/N1CC(CN2CCOCC2)OC1=O` (stereo not given): 53.5%; for `O=C1c2cccc3cccc(c23)C(=O)N1CCNCCN1C(=O)c2cccc3cccc(c23)C1=O`: 15.9%; for `Cc1ccc([N+](=O)[O-])c2c(NCCC[N+](C)(C)[O-])c3ccccc3nc12`: 77.8% (active).
Consider `COC(=O)C(Cc1c[nH]c2ccccc12)N1CN(C)c2ccccc2C1=O` (stereo not given), for which the growth inhibition is 70.5% (active).
On to `O=C(/N=N/C(=O)Oc1ccccc1)Oc1ccccc1`, for which the growth inhibition is 43.6%.
Turning to `CC1(C)CC(=O)C(/C=N/c2nc(-c3ccc(Br)cc3)cs2)=C(O)C1`, the growth inhibition was 98.3% (active).
As for `CCOC(=O)/C(=C/c1cccc(Cl)c1)N(CC)CC`, the growth inhibition was 87.5% (active).
Regarding `CC(C)OC(=O)NNc1cccc(Cl)c1`, the growth inhibition is 97.8% (active).
Same read-out and setting: next, `CCC(=O)C1=C(O)c2cc(OC)ccc2CC1C(=O)OC` (stereo not given): 4.75%.
For the molecule `O=S(=O)(NC1CCCC(c2ccccc2)C1)c1ccccc1` (stereo not given), the growth inhibition was 50.8%.
With `COc1ccc2nc3cccc([N+](=O)[O-])c3c(NCCCCCC(=O)O)c2c1`, the growth inhibition was 88.8% (active).
Regarding `CCO/C=C1\SC(=S)N(c2ccc(OCC)cc2)C1=O`, the growth inhibition is 21.1%.
For the molecule `COc1cc(OC)c(CSCC(NC(=O)OCC2c3ccccc3-c3ccccc32)C(=O)O)c(OC)c1` (stereo not given), the growth inhibition is 98.4% (active).
Turning to `COC(=O)c1ccccc1N=NNc1cccc(SC)c1`, the growth inhibition is 86% (active).
With `CC1=NN(C(=O)c2ccccc2O)C(=O)/C1=C/c1ccco1`, the growth inhibition was 83.5% (active).
Turning to `COc1ccccc1NC(=O)c1ccc(Cl)cc1`, the growth inhibition is 16.9%.
With `CC(C)=CCC/C(C)=C/CN1C(=O)C=CC1=O`, the growth inhibition was 99.3% (active).
For the molecule `O=C1CSC(c2ccccc2)N1c1ccc(-c2ccc(-n3c(-c4ccccc4)nc4ccccc4c3=O)cc2)cc1` (stereo not given), the growth inhibition was 36%.
On to `N#CC1OB(O)c2ccccc21` (stereo not given), for which the growth inhibition was 21%.
For the molecule `O=C(NCCNCCNC(=O)c1cc(-c2ccccc2)nc2ccccc12)c1cc(-c2ccccc2)nc2ccccc12`, the growth inhibition was 90.3% (active).
On the same count and under the same terms, the same measure for `Brc1ccc(B2Nc3ccccc3N2)cc1`: 71.7% (active); for `CCOP(=O)(OCC)/C(C#N)=C/c1cccc(Oc2ccccc2)c1`: 90.5% (active).

These data come from PubChem BioAssay (NCI).
